Laboratory results reported in PubChem BioAssay (NCI).
The panel holds about 83,000 compounds, 20% with a hit somewhere; the sample as a whole holds those more often.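 How to read the values: 0–100, growth inhibition (40 = 60% inhibited); 0, no net growth; -100 to 0, cell death (-40 = 40% of starting cells died; -100 = all dead).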 Activity calls are given as the source filed them. How the source made its calls: active means growth percent below 10; inactive means the rest.

Key:
Assay in all cases: NCI-60 one-dose screen, 48 h (100 = growth as untreated, 0 = no growth, -100 = all killed)
Settings in all cases: 10 µM unless noted
NCI-H23 lung = test system: NCI-H23 lung
NCI-H226 lung = test system: NCI-H226 lung
NCI-H322M lung = test system: NCI-H322M lung
HOP-62 NSCLC = test system: HOP-62 NSCLC
HOP-92 NSCLC = test system: HOP-92 NSCLC
NCI-H522 lung = test system: NCI-H522 lung
A549/ATCC NSCLC = test system: A549/ATCC NSCLC
786-0 renal = test system: 786-0 renal
COLO 205 colon = test system: COLO 205 colon
NCI-H460 lung = test system: NCI-H460 lung

Measured: growth

Cn1c(=O)c2c(c3ccccc31)OC(N)=C(C#N)C21C(=O)c2ccccc2C1=O
inactive: NCI-H23 lung 87.5% | NCI-H226 lung 81% | NCI-H322M lung 91.5% | HOP-62 NSCLC 80.3% | HOP-92 NSCLC 92.8% | NCI-H522 lung 95.9% | A549/ATCC NSCLC 95.7% | 786-0 renal 95.1% | COLO 205 colon 102%

Cc1ccc(S(=O)(=O)n2cc(C3C(Cl)C(=O)N3c3ccc(N4CCOCC4=O)cc3)c3ccccc32)cc1 (stereo unspecified)
inactive: NCI-H23 lung 52.5% | NCI-H226 lung 72.3% | NCI-H322M lung 86.7% | HOP-62 NSCLC 67.6% | HOP-92 NSCLC 49.8% | NCI-H522 lung 63.7% | A549/ATCC NSCLC 79.6% | 786-0 renal 86% | COLO 205 colon 108%

O=C1OCC2=C1C(c1cccc(F)c1)c1cc3c(cc1N2CCO)OCO3 (stereo unspecified)
inactive: NCI-H23 lung 33.4% | NCI-H226 lung 67.6% | NCI-H322M lung 51.2% | HOP-62 NSCLC 32% | HOP-92 NSCLC 34.6% | NCI-H522 lung 12.5% | A549/ATCC NSCLC 43% | 786-0 renal 24.5%
active: COLO 205 colon 7.08%

COc1ccc(Cl)cc1Nc1nc(C(F)(F)F)ccc1C(=O)N/N=C/c1ccccc1Cl
active: NCI-H322M lung 1.34% | HOP-92 NSCLC -47.7% | NCI-H522 lung -13.9%
inactive: NCI-H23 lung 16.9% | NCI-H226 lung 17.3% | HOP-62 NSCLC 18.3% | A549/ATCC NSCLC 10.9% | 786-0 renal 11.8%

COC(=O)c1ccc2c(c1)c1c(C)c3ccncc3c(C)c1n2C
active: NCI-H522 lung 6.4% | A549/ATCC NSCLC 7.22% | COLO 205 colon 2.15%
inactive: NCI-H23 lung 24.1% | NCI-H226 lung 25% | NCI-H322M lung 33.6% | HOP-62 NSCLC 24% | HOP-92 NSCLC 18.7% | 786-0 renal 28.5%

Nc1c(C(=O)Nc2ccccn2)sc2nc3c(cc12)C(O)CCC3 (stereo unspecified)
inactive: NCI-H23 lung 45.1% | NCI-H226 lung 57.7% | NCI-H322M lung 36.5% | HOP-62 NSCLC 26.3% | NCI-H460 lung 13.7% | HOP-92 NSCLC 50.9% | NCI-H522 lung 11.8% | 786-0 renal 32.9% | COLO 205 colon 23.6%

C=C(C)[C@@H]1CC[C@]2(CO)CC[C@]3(C)[C@H](CC[C@@H]4[C@@]5(C)CCC(NCCc6ccc(O)cc6)C(C)(C)[C@@H]5CC[C@]43C)[C@@H]12 (stereo partly specified)
inactive: NCI-H226 lung 66.8%
active: NCI-H23 lung -86.6% | NCI-H322M lung -76.5% | HOP-62 NSCLC -77.5% | HOP-92 NSCLC -93.2% | NCI-H522 lung -81.3% | A549/ATCC NSCLC -87.1% | 786-0 renal -92.7% | COLO 205 colon -76.4%

COc1cc2oc(-c3cccc(NC(=O)c4ccc5c(c4)OCO5)c3)cc(=O)c2c(OC)c1OC
active: HOP-92 NSCLC -6.11%
inactive: NCI-H23 lung 52.9% | NCI-H226 lung 65.7% | NCI-H322M lung 43.5% | HOP-62 NSCLC 54.4% | NCI-H460 lung 27.2% | NCI-H522 lung 36.7% | 786-0 renal 19.5% | COLO 205 colon 68.1%

CN1CCN(Cc2ccc(NC(=O)c3cncc(C#Cc4cncc5[nH]ncc45)c3)cc2C(F)(F)F)CC1
inactive: NCI-H322M lung 13.7% | NCI-H522 lung 23.2% | A549/ATCC NSCLC 13.1% | 786-0 renal 20.6%
active: NCI-H23 lung 7.77% | NCI-H226 lung -43.3% | HOP-62 NSCLC 7.14% | HOP-92 NSCLC -22.9% | COLO 205 colon 1.42%

CC(C)CCSc1nc(Nc2ccccc2)c(C#N)c(-c2ccccc2)n1
active: 786-0 renal 8.79%
inactive: NCI-H23 lung 50.1% | NCI-H226 lung 90.3% | NCI-H322M lung 34.3% | HOP-62 NSCLC 19.7% | HOP-92 NSCLC 21.8% | NCI-H522 lung 69.8% | A549/ATCC NSCLC 14.8% | COLO 205 colon 46%

O=C(CSc1nc2ccc([N+](=O)[O-])cc2[nH]1)Nc1cccc([N+](=O)[O-])c1
inactive: NCI-H23 lung 24.8% | NCI-H226 lung 36.5% | NCI-H322M lung 83.5% | HOP-62 NSCLC 95.6% | NCI-H522 lung 19.8% | A549/ATCC NSCLC 58% | 786-0 renal 61.6% | COLO 205 colon 52.5%
active: HOP-92 NSCLC -14.2%

CN1CCN(Cc2cc(NC(=O)c3cccc(C#Cc4cccc5[nH]nc(N)c45)c3)cc(C(F)(F)F)c2)CC1
inactive: NCI-H23 lung 41.3% | NCI-H226 lung 24.6% | NCI-H322M lung 35.9% | HOP-62 NSCLC 42.4% | NCI-H522 lung 20.9% | A549/ATCC NSCLC 27.9% | 786-0 renal 24.9%
active: HOP-92 NSCLC -28.4% | COLO 205 colon -35.3%

O=C1CC2C=CCN2C=C1NC(=O)C1CCCCC1 (stereo unspecified)
inactive: NCI-H23 lung 97.4% | NCI-H226 lung 104% | NCI-H322M lung 100% | HOP-62 NSCLC 102% | HOP-92 NSCLC 115% | NCI-H522 lung 89.7% | A549/ATCC NSCLC 97.5% | 786-0 renal 99.5% | COLO 205 colon 105%

CN1C(=O)N(C)C2C1NC(=S)N2/N=C/C=C/c1ccccc1[N+](=O)[O-] (stereo unspecified)
inactive: NCI-H23 lung 38.2% | NCI-H226 lung 28.4% | NCI-H322M lung 49.3% | HOP-62 NSCLC 26.2% | HOP-92 NSCLC 33.9% | A549/ATCC NSCLC 31.3% | 786-0 renal 26.6% | COLO 205 colon 14.3%
active: NCI-H522 lung 9.84%

CCN(C(=O)N1CCN(c2cc3c(cc2F)c(=O)c(C(=O)O)cn3C2CC2)CC1)c1nc(-c2ccc(C)cc2)cs1
inactive: NCI-H322M lung 10.3% | 786-0 renal 15.6%
active: NCI-H23 lung 6.95% | NCI-H226 lung 3.21% | HOP-62 NSCLC 5.92% | HOP-92 NSCLC -12% | NCI-H522 lung 3.2% | COLO 205 colon -21.2%

O=P(O)(O)OCC1OC(n2cnc3c(NCc4ccccc4)ncnc32)C(O)C1O (stereo unspecified)
inactive: NCI-H23 lung 17.8% | NCI-H226 lung 21.1% | NCI-H322M lung 33.6% | HOP-62 NSCLC 29.9% | HOP-92 NSCLC 22.3% | A549/ATCC NSCLC 55.1% | 786-0 renal 21.3% | COLO 205 colon 11.2%
active: NCI-H522 lung 0.67%

O=C1Nc2ccc(F)cc2/C1=N/c1nnc(Sc2ccccc2)s1
inactive: NCI-H23 lung 87.4% | NCI-H226 lung 90.7% | NCI-H322M lung 103% | HOP-62 NSCLC 94.7% | HOP-92 NSCLC 96.9% | NCI-H522 lung 77.2% | A549/ATCC NSCLC 96.8% | 786-0 renal 105% | COLO 205 colon 119%

C#CC#CC#CC#CC#CC#CC#CC#CCC1OCC(COC(=O)O[C@@H](C(=O)O[C@H]2C[C@@]3(O)[C@@H](OC(=O)c4ccccc4)[C@@H]4[C@]5(OC(C)=O)CO[C@@H]5C[C@H](O)[C@@]4(C)C(=O)[C@H](OC(C)=O)C(=C2C)C3(C)C)[C@@H](NC(=O)c2ccccc2)c2ccccc2)O1 (stereo partly specified)
inactive: NCI-H23 lung 35.2% | NCI-H226 lung 37.6% | NCI-H322M lung 29.1% | HOP-62 NSCLC 30.4% | HOP-92 NSCLC 58.2% | NCI-H522 lung 24.3% | A549/ATCC NSCLC 18.7% | 786-0 renal 32.1% | COLO 205 colon 12.6%

O=C(NCc1ccc2c(c1)OCO2)NCC1CCCC(CNC(=O)NCc2ccc3c(c2)OCO3)C1 (stereo unspecified)
inactive: NCI-H23 lung 99.7% | NCI-H226 lung 100% | NCI-H322M lung 108% | HOP-62 NSCLC 102% | HOP-92 NSCLC 103% | NCI-H522 lung 89.4% | A549/ATCC NSCLC 96.9% | 786-0 renal 97.6% | COLO 205 colon 119%

COC(=O)Cc1nc(C#N)c(N(C)C)o1
inactive: NCI-H23 lung 95.4% | NCI-H226 lung 96.3% | NCI-H322M lung 97.2% | HOP-62 NSCLC 96.7% | HOP-92 NSCLC 95.9% | NCI-H522 lung 90.3% | A549/ATCC NSCLC 95.8% | 786-0 renal 97.6% | COLO 205 colon 104%

N=c1sc(Cc2cc(Cl)ccc2Cl)cn1CC(=O)c1ccccc1
inactive: NCI-H23 lung 68.4% | NCI-H226 lung 66.3% | NCI-H322M lung 56.4% | HOP-62 NSCLC 74.6% | HOP-92 NSCLC 51.2% | NCI-H522 lung 39.8% | A549/ATCC NSCLC 30% | 786-0 renal 78.4% | COLO 205 colon 72.1%

Oc1c(CN2CCCC2)cc(COCc2ccccc2)c2cccnc12
active: HOP-62 NSCLC 1.77% | NCI-H522 lung -2.04% | A549/ATCC NSCLC 8.85% | 786-0 renal 5.96%
inactive: NCI-H23 lung 31.3% | NCI-H226 lung 18.1% | NCI-H322M lung 16.7% | HOP-92 NSCLC 14.7% | COLO 205 colon 71.4%

COc1ncc2cc1NS(=O)(=O)c1cccc(c1)C(=O)NCC1=CC=C(S1)c1ncnc3c1SC2=C3C
inactive: NCI-H23 lung 10.6%
active: NCI-H226 lung -30.4% | NCI-H322M lung -65.4% | HOP-62 NSCLC 4.4% | HOP-92 NSCLC -17.5% | NCI-H522 lung 4.2% | A549/ATCC NSCLC 1.4% | 786-0 renal -23.8% | COLO 205 colon -35.5%

Clc1ccc(-c2cn3ccsc3n2)c(Cl)c1Cl
inactive: NCI-H23 lung 89.8% | NCI-H226 lung 84.6% | NCI-H322M lung 118% | HOP-62 NSCLC 84.9% | HOP-92 NSCLC 58.8% | NCI-H522 lung 81.3% | A549/ATCC NSCLC 97.5% | 786-0 renal 103% | COLO 205 colon 94.9%

COc1ccc(C(c2cc(OC)c(OC)c(OC)c2)N2CCN(Cc3ccccc3)CC2)cc1 (stereo unspecified)
inactive: NCI-H23 lung 88.5% | NCI-H226 lung 85.4% | NCI-H322M lung 65.1% | HOP-62 NSCLC 69.7% | HOP-92 NSCLC 70.6% | NCI-H522 lung 52.4% | A549/ATCC NSCLC 78.4% | 786-0 renal 82.6% | COLO 205 colon 61.8%

O=C(Nc1cccnc1Nc1ccc(Cl)cc1)c1cn(Cc2ccc(F)cc2)nn1
inactive: NCI-H23 lung 99.4% | NCI-H226 lung 94.2% | NCI-H322M lung 98.5% | HOP-62 NSCLC 112% | HOP-92 NSCLC 102% | NCI-H522 lung 91.1% | A549/ATCC NSCLC 103% | 786-0 renal 86.9% | COLO 205 colon 124%

COc1cc2c3c(c1O)-c1ccccc1[C@@H]1OC(=O)N(CC2)[C@H]31
inactive: NCI-H23 lung 100% | NCI-H226 lung 96.7% | NCI-H322M lung 113% | HOP-62 NSCLC 104% | HOP-92 NSCLC 80.8% | NCI-H522 lung 94% | A549/ATCC NSCLC 97% | 786-0 renal 102% | COLO 205 colon 107%
